Our source for the Potency and activity change, negative = inhibition values is PubChem BioAssay AID651791 (National Center for Advancing Translational Sciences (NCATS), 2012).

Results filed as inconclusive are left out. Calls of active or inactive are those of the source. The call rests on the fitted dose curve; in most records, active means well fitted inhibition curve with a large enough effect; inconclusive means small, poorly fitted or top-dose-only effect; inactive means no such curve, though single readings can be large or run the other way.
Potency means the concentration at half of the fitted maximal effect.

This assay in a line: InCell qHTS Assay for Inhibitors of the mTORC1 Signaling Pathway in MEF (Tsc2-/-, p53-/-) Cells: Hit Validation. Further: nearly all actives have a fitted effect of over 75% in size. The note with it: phospho-rpS6 immunofluorescence, 24 h; activity change, negative = inhibition: at 38.3 µM (top of the series). The text has this:
The mammalian target of rapamycin (mTOR) is an intracellular serine/threonine kinase Aberrant regulation of mTOR signaling plays a causative role in a number of human diseases, including cancer, benign tumors such as lymphangioleiomyomatosis (LAM) and Tuberous Sclerosis Complex (TSC), and metabolic diseases such as diabetes and obesity. This project aims to identify inhibitors of ribosomal protein S6 (rpS6) phosphorylation. The phosphorylation of rpS6 is a key event downstream of mTOR activation. The assay uses a phospho-specific antibody of phospho-rpS6 to detect inhibitors of mTOR activation. Mutations in the Tsc1 and Tsc2 genes are the underlying genetic lesions responsible for TSC, causing constitutive activation of the mTORC1 pathway and leading to profound effects on cell metabolism. Aberrant metabolism in cancer has recently received significant attention as a target to develop therapeutic agents in the treatment of cancer.1 As Tsc2-/- cells have lost the ability to respond to energy and growth factor deprivation, these cells are unable to properly down regulate cellular biosynthetic processes in response to metabolic stress, and are thus extremely sensitive to glucose deprivation-induced death.2 A central goal of this project is to explore the unique cell survival and metabolic properties of cells with Tsc1 or Tsc2 by screening for compounds that selectively target the Tsc2-/- MEFs by screening both Tsc2-/- and WT MEF cell lines. We hope to better understand these aspects of TSC physiology in order to exploit them for therapeutic benefit. NIH Molecular Libraries Probe Production Centers Network [MLPCN] NIH Chemical Genomics Center [NCGC] MLPCN Grant: NS059428 Assay Submitter (PI): Blenis, John; Harvard University
For quantitative high throughput analysis of mTORC1 signaling, we developed a cell-based assay for immuno-fluorescence based detection of rpS6 phosphorylation on the Acumen Explorer that will be used a platform for the primary small molecule screen. Mouse embryonic fibroblasts (MEFs) are cultured in 1536-well plates using DMEM + 10% FBS. Twenty-four hrs after plating, test compounds (solubilized in DMSO) are delivered and incubated with the cells for 24 hrs at 37 degree Celsius. Following the incubation, media with compound is aspirated and the cells are fixed in 4% paraformaldehyde (PFA) containing PBS + 0.2% TX-100. Next, PFA is aspirated, cells are washed two times with PBS plus 0.2% TX-100 and the cells are blocked for 1 hr at room temperature (blocking buffer: LiCOR Blocking Buffer plus 0.2% TX-100). This is followed by aspiration and staining with Alexa-488 conjugated-phospho-rpS6 Ser235/236 antibody for 2 hours at room temperature (Cell Signaling Technology # 4803, 1:50 dilution in blocking buffer). Cells are washed two times with PBS plus 0.2% TX-100, and stained with 10 uM propidium iodide (PI) for 20-25 minutes for cell number measurement (1:500 dilution of Hoescht staining is also added for IN Cell imaging). The plates are scanned on the Acumen Explorer laser scanning instrument (TTP Labtech) using the 488nm laser for simultaneous excitation of the Alexa-488 and PI. The fluorescence emission from the Alexa-488 conjugated rpS6 phospho-235/236 antibody staining is selected using a […] band pass filter. Fluorescence emission from the PI stain is selected using a 575-640 nm band pass filter. The normalized phospho-S6 staining is calculated as the ratio of the integrated Alexa 488 intensity divided by the integrated PI intensity for the single concentration rapamycin control (7.5 nM) and DMSO columns. […] Inhibition of the pathway is defined based on the normalized phospho-S6 intensity in rapamycin treated cells. […]
With `CCOc1ccc(NC(=O)CSc2oc(-c3ccccc3)nc2S(=O)(=O)c2ccc(Cl)cc2)cc1`, the Potency was 3.69 µM (active).

On to `CCN(CC)C(=O)c1ccc(NC(=O)CCn2nc(-c3ccc(C)cc3)c3ccccc3c2=O)cc1`, for which the activity change, negative = inhibition is -100%.

Turning to `Cc1ccccc1-n1c(/C=C/c2c(C)[nH]c3ccccc23)nc2ccccc2c1=O`, the activity change, negative = inhibition is -100%.

With `CCOc1ccc(CN(CCc2ccc3c(c2)OCO3)Cc2ccc(C)cc2)cc1`, the activity change, negative = inhibition is -100%.

As to `Cc1ccccc1-n1c(/C=C/c2ccccc2F)nc2ccccc2c1=O`, the activity change, negative = inhibition is -100%.

With `O=C(Nc1ccon1)c1cccn(Cc2cccc(Cl)c2)c1=O`, the activity change, negative = inhibition was -100%.

For `Cc1ccccc1-c1nc(CN2C(=O)CN=C(c3ccccc3)c3ccccc32)c(C)o1`, the activity change, negative = inhibition was -100%.

Consider `Cc1ccc(-n2c(/C=C/c3ccc(Br)s3)nc3ccccc3c2=O)cc1C`, for which the activity change, negative = inhibition was -100%.

Take `CCN(CC)CCSc1nc2ccccc2c(=O)n1-c1ccc(Cl)cc1`: the activity change, negative = inhibition was -100%.

As to `COc1ccc2nc(NC(=O)c3nc(S(=O)(=O)Cc4cccc(C)c4)ncc3Cl)sc2c1`, the Potency was 18.5 µM (active).
